Screens from PubChem.
Hsp70 activator: Hsp70 transcriptional activation, primary screen | HeLa Hsp70 promoter luciferase reporter, luminescence; scaled: vehicle 0, proteasome-inhibitor control 100% | activation, % at 10 µM | 200,000 compounds, 0.04% hits;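 active = activation above the mean across all tested compounds plus 3 SD, cutoff set per campaign, cut at about 5.5% in these data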;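 also: 100% = MG132 at 30 µM as the positive control and 0% = DMSO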
NALP1 inh: blocks the NALP1 inflammasome reconstituted in yeast; inhibition, % at 10 µM; AID 2071; 280,000 compounds, 0.61% hits; S. cerevisiae NALP1/ASC/caspase-1 growth, X-gal OD620, 72 h; in the data active = inhibition mostly above about 24%, no sharp cut-off; inactive = mostly below about 32%
HSP90 inh: blocks HSP90-mediated luciferase refolding in reticulocyte lysate; Rabbit reticulocyte lysate, luciferase refolding luminescence, 3 h; 290,000 compounds, 0.91% hits; inhibition, % at 5.6 µM;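 active = inhibition above the screen-wide mean plus 3 SD, computed separately per campaign, cut at about 16% in these data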;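 also: 0% = DMSO wells and 100% = 60 µM geldanamycin wells; inhibitors lower the luminescence because luciferase stays unfolded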
pCIP destab: compounds decreasing mouse p/CIP protein stability | 290,000 compounds, 0.01% hits | Q05BA5 | F442A p/CIP-EGFP cells, EGFP fluorescence, 16 h | decrease of EGFP signal, % at 10 µM;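 active = EGFP signal decrease of at least 30% at 10 µM or well 3 SD below plate mean, unless failing retest; inactive = the rest, including hits failing retest or dose response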
Target sequence (Q05BA5 1-1403): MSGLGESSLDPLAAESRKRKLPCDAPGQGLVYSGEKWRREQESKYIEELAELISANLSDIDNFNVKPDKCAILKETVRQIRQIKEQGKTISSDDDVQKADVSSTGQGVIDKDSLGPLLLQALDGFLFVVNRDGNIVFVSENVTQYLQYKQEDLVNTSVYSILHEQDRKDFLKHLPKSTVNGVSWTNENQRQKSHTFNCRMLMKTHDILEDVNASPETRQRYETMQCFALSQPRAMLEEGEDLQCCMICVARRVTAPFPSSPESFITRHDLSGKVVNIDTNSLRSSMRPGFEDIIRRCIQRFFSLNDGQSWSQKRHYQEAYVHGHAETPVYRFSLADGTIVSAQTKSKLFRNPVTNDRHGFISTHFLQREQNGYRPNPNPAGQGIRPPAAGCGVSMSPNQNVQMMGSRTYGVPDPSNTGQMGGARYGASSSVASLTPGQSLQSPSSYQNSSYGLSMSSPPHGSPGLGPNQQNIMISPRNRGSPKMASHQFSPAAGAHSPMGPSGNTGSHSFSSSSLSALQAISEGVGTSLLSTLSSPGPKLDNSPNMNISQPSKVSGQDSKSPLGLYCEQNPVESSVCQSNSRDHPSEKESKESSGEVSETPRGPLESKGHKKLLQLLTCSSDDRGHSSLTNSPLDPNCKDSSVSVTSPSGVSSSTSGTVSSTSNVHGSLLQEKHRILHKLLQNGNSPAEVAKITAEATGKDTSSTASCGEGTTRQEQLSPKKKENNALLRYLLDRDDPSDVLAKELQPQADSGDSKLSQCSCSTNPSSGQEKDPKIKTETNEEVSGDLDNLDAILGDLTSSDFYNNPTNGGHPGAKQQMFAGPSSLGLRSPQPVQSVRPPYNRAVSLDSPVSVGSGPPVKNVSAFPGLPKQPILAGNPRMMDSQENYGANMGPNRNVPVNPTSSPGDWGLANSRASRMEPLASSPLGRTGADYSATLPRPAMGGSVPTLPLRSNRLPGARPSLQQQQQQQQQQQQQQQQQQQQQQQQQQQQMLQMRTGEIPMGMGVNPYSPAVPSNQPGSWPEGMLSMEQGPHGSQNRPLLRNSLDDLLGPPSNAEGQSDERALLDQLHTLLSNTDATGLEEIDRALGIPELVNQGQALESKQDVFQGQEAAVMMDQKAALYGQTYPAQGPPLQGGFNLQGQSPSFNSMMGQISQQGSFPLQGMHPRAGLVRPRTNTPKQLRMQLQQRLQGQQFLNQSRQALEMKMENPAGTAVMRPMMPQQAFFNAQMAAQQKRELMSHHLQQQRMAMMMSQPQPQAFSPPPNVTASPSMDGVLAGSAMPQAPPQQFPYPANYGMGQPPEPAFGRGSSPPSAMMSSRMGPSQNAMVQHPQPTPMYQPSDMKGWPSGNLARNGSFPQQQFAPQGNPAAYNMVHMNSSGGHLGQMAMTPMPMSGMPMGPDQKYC
HSF-1 act: increases HSF-1 driven luciferase reporter signal; NIH3T3-HGL HSF-1 luciferase reporter, MG132, 8 h; 100% = twice DMSO control signal; activation, % at 9 µM; 300,000 compounds, 1.7% hits;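 active = mean replicate activation of at least 50% with a set share of replicates each reaching 50%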;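 also: 0% = median of the neutral control wells and 100% = twice that signal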
HSF1 inh: HSF1 inhibition | NIH3T3-HGL HSE-luciferase, MG132-induced, luminescence 8 h; active compounds read low | activity change, negative = inhibition, % at 7.5 µM (by protocol) | 300,000 compounds, 0.77% hits | AID 2098;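 active = more than half of replicate wells show activity change below -50%, luminescence cut by over half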;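 also: luciferase reports HSF-1 transcriptional activity via heat shock element; 0% = median of DMSO wells and -100% = zero luminescence signal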
An asterisk follows results filed as active; . = no result given. A selection: hits, their analogues and other compounds. The true share with any hit is near 3.8%.

SMILES	Hsp70 activator	NALP1 inh	HSP90 inh	pCIP destab	HSF-1 act	HSF1 inh
COc1cc2[nH]c(=S)n(Cc3ccco3)c(=O)c2cc1OC	0.0	20.5	1.0	-0.7	139.9*	77.5
COc1ccc(C2/C(=C(/O)c3ccc4c(c3)CC(C)O4)C(=O)C(=O)N2CCN2CCOCC2)cc1OC (stereo not drawn)	.	26.0	-1.3	5.3	-10.1	-0.6
COc1cccc(OCc2ccc(Cl)cc2)c1C#N	.	.	1.1	-1.1	61.3*	39.6
Cc1cnc(NC(=O)c2cc3ccccc3o2)s1	-0.3	6.5	38.3*	0.3	40.9	10.6
Cc1cc(=O)oc2c(C)c(OC(C)C(=O)NCCCN3CCOCC3)ccc12 (stereo not drawn)	.	7.2	2.2	3.9	-75.7	-68.8*
Cc1cccc(NC(=O)C2CCCN2C(=O)Oc2ccccc2)c1 (stereo not drawn)	-0.3	44.9*	0.4	-3.2	-0.4	-4.6
Cc1cc(C(=O)CN2C(=O)NC3(CCCCC3)C2=O)c(C)n1Cc1ccc2c(c1)OCO2	0.5	-0.5	-2.5	-3.7	28.3	30.4
O=C(Cc1ccc(Cl)cc1)Nc1ncc([N+](=O)[O-])s1	0.6	-7.6	0.9	-10.4	36.4	18.0
O=C(NCc1ccco1)c1cc(-c2ccccc2)on1	0.3	-7.7	-3.1	-9.3	49.6	10.5
CCC1CSC(Nc2ccc(C(=O)/C=C/c3cccc(C)c3)cc2)=N1 (stereo not drawn)	-0.2	15.4	0.2	-6.2	74.7*	53.1
CSc1cccc(NC(=O)c2cnn3ccccc23)c1	.	11.8	1.1	-5.2	81.1*	51.7
COC(=O)c1sccc1N/N=C/c1cccc(OC)c1O	-0.3	7.6	1.3	-9.0	-20.8	-10.1
CC1CCN(C(C(=O)Nc2ccc(C(C)C)cc2)c2ccc3c(c2)OCO3)CC1 (stereo not drawn)	0.1	37.8*	-3.1	-5.3	11.0	1.2
Cc1cc(C)cc(NC(=O)c2ccc(CSc3nnc(C)s3)cc2)c1	0.0	2.5	-0.7	-7.9	69.5*	38.0
O=C(c1cc2ccccc2o1)N1CCN(S(=O)(=O)/C=C/c2ccccc2)CC1	0.0	7.7	-4.2	1.2	4.8	-4.8
CCC(=O)Nc1ccc(C(=O)Cn2ncc(Cl)c(Cl)c2=O)cc1	.	10.1	-1.2	-19.8	56.8*	41.7
O=C1C(C=Nc2ccccc2)=C(O)c2ccccc21	0.0	26.1	16.8*	8.8	53.7*	16.6
Cc1ccc(-c2csc(NC(=O)c3cccc([N+](=O)[O-])c3)n2)cc1	0.1	-1.8	4.3	-2.3	63.8*	20.4
O=C1N=C2N(CCN3CCCCC3)c3ccccc3N2/C1=C\c1ccc([N+](=O)[O-])o1	0.0	-24.8	-4.0	5.4	.	.
O=C(O)C1=C[C@@H](c2ccc(Br)cc2)C[C@@H](OCCCCO)O1	.	.	.	.	1.2	-3.7
O=C(/C(=C(\[O-])c1ccccc1)[n+]1ccc2ccccc2c1)c1ccc(Cl)cc1	-0.3	-2.4	2.2	7.6	-65.9	-56.7*
O=C(COC(=O)c1cc(S(=O)(=O)N2CCOCC2)ccc1F)NCc1ccco1	.	0.2	2.2	-47.5	0.5	-5.3
CN(C)CCCNS(=O)(=O)c1ccc(Cl)s1	0.5	29.9*	1.6	-12.2	-16.0	-6.6
Cc1ccc(-n2c(N)c(Br)c(=O)[nH]c2=O)cc1C	-0.2	-0.2	-0.6	0.3	-5.2	-1.4
CC(C(=O)NN=C(c1ccccc1)c1ccccc1)N1CCCC1 (stereo not drawn)	-0.3	13.4	-0.1	-7.1	55.0*	17.2
SMILES	Hsp70 activator	NALP1 inh	HSP90 inh	pCIP destab	HSF-1 act	HSF1 inh
O=C(COc1ccccc1Cl)N(Cc1cccs1)C1CCS(=O)(=O)C1 (stereo not drawn)	.	-14.4	-6.6	1.0	-2.5	0.9
CCOC(=O)c1cc(NC(=O)COc2ccc([N+](=O)[O-])cc2)cc(C(=O)OCC)c1	-0.3	26.0	1.9	-4.0	53.3*	17.9
CC1(CC(=O)N/N=C/c2ccc(-c3ccc(C(=O)O)cc3)o2)OCCO1	0.2	2.9	-0.7	12.4	7.2	-6.3
Cc1cccc(CSCCNC(=O)CSCc2ccc([N+](=O)[O-])cc2)c1	-0.4	21.4	-2.1	-10.1	-25.8	-12.5
CCOc1ccc(Br)cc1S(=O)(=O)N1CCSC1	.	18.4	1.9	-5.9	-13.6	-6.2
N#CCC(CNc1ncc(C(F)(F)F)cc1Cl)OC(=O)c1ccc(Cl)cc1Cl (stereo not drawn)	0.2	37.9	2.8	-14.0	79.0*	44.2
N/C(=N\OC(=O)COc1ccc2ccccc2c1Br)c1ccccn1	0.5	3.2	-1.3	4.0	83.0*	47.6
Cc1ccc(C(=O)N2CCc3ccccc32)cc1	-0.3	-93.2	-0.1	4.5	66.4*	23.4
c1ccc(-c2ccc(-c3cnc4n3CCCCC4)cc2)cc1	-0.2	26.9	0.8	0.8	42.4	19.3
COc1ccc2nc(NC3=NC(C(=O)Nc4ccc(C)cc4)CC(=O)N3)nc(C)c2c1 (stereo not drawn)	-0.4	20.7	2.5	9.2	24.9	-1.3
O=C(NCc1ccco1)/C(=C/c1ccc(Br)cc1)NC(=O)c1ccco1	.	19.6	1.4	0.8	31.8	2.9
Cc1cc(OC(=O)C(C)(C)C)c([N+](=O)[O-])c(=O)[nH]1	-0.1	33.9*	3.4	-1.8	3.6	-5.9
Cc1ccc(NC(CC(=O)c2ccccc2)c2ccc(F)cc2)cc1 (stereo not drawn)	-0.3	8.1	0.7	-12.4	1.3	4.1
CCCC1c2ccc(C)n2CCN1C(=O)Nc1ccc(F)cc1 (stereo not drawn)	0.0	22.9	0.8	-6.8	-76.0	-65.9*
Cn1c(=O)c2sc3c(c2n(CC(=O)Nc2ccccc2)c1=O)COC(C)(C)C3	.	4.5	-0.2	-0.6	-18.0	2.1
COc1ccccc1C(=O)NCCCNC(=O)c1ccccn1	.	2.2	2.7	4.7	79.4*	31.1
Cc1cc(C)nc(Nc2nc3ccccc3s2)n1	0.2	-18.7	-1.7	2.7	14.0	13.9
Cc1cc(S(=O)(=O)Nc2ccc(C(=O)NCCCN3CCOCC3)cc2)ccc1F	.	.	.	.	-12.1	-16.8
Cc1csc(SCc2nnc(-c3ccc(Cl)cc3)o2)n1	0.5	2.0	-0.5	-2.9	58.9*	26.6
COc1ccc(CNC(=O)C2CCN(S(=O)(=O)c3ccc4c(c3)C(C)(C)C(=O)N4C)CC2)cc1	.	16.6	3.8	-3.2	-87.7	-84.3*
CN(Cc1ccccc1)C(=O)c1ccc([N+](=O)[O-])o1	-0.5	48.0*	-0.3	-5.9	-3.7	-0.3
CCn1c(SCC(=O)Nc2ccc(N(C)C)cc2)nnc1-c1cccc(C)c1	-0.3	18.0	4.4	6.6	-79.7	-75.6*
COc1ccc(NC(=O)CSC(C)c2nc3ccccc3c(=O)[nH]2)cc1 (stereo not drawn)	.	20.9	-0.1	-7.9	-5.0	-10.4
COc1ccc2c(c1)CC(N1CCN(C)CC1)c1cc(OC)ccc1S2 (stereo not drawn)	.	.	.	.	4.1	6.4
CCCc1cc(C(=O)NC(C)C2CCCO2)cs1 (stereo not drawn)	.	5.5	5.4	8.6	-1.8	5.7
Nc1ccc(C#Cc2ccc3oc4ccccc4c(=O)c3c2)cc1	.	.	.	.	1.8	4.2
O=C(OCc1nnc(-c2ccc(Cl)cc2)o1)c1ccc(O)cc1	-0.5	19.5	1.9	-6.0	8.7	3.3
COc1cccc(N2CCN(S(=O)(=O)c3ccc(-c4coc(C)n4)cc3)CC2)c1	.	-5.6	-1.3	-16.6	73.0*	28.4
